We go through nine compounds from PubChem BioAssay (NCI).

The nature of experiment [1]: NCI Yeast Anticancer Drug Screen. Data for the rad50 strain (AID 155).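 Note: 0% = growth of vehicle-only cultures of the same strain.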 Particulars: S. cerevisiae rad50 strain growth inhibition, hits give high values. Put shortly:
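Compounds were tested on a yeast strain with an engineered DNA damage repair alteration; the reported value is growth inhibition normalised to vehicle treatment.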

Experiment [2] can be described thus: NCI Yeast Anticancer Drug Screen. Data for the mec2-1 strain (AID 157). Particulars: S. cerevisiae mec2-1 strain, hits give high values. Put shortly: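 Readout is yeast growth inhibition, normalised to vehicle-treated controls, in the mec2-1 strain exposed to compound.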
The nature of experiment [3]: NCI Yeast Anticancer Drug Screen. Data for the sgs1 mgt1 strain (AID 161).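 Note: 0% = growth of cultures given vehicle only.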 Particulars: S. cerevisiae sgs1 mgt1 strain, hits give high values. The essentials: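 Percent growth inhibition was derived by comparing compound-exposed mutant yeast with vehicle-exposed cultures. The strain carries alterations in DNA damage repair.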
Experiment [4] can be described thus: NCI Yeast Anticancer Drug Screen. Data for the cln2 rad14 strain (AID 165).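 Note: 0% = growth equal to vehicle treated cultures.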 As to conditions: S. cerevisiae cln2 rad14 strain, hits give high values. Put shortly: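 Relative to vehicle controls, growth inhibition of compound-treated cln2 rad14 yeast was recorded.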
Experiment [5] in a line: NCI Yeast Anticancer Drug Screen. Data for the bub3 strain (AID 167). Particulars: S. cerevisiae bub3 mutant strain, hits give high values. The essentials: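 Growth of a checkpoint-deficient yeast mutant is measured after compound exposure. Values represent inhibition relative to vehicle.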
Experiment [6] is described as follows: NCI Yeast Anticancer Drug Screen. Data for the mlh1 rad18 strain (AID 175). As to conditions: S. cerevisiae mlh1 rad18 strain growth inhibition, hits give high values. The essentials: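 Test agents were incubated with a yeast strain of defined genotype (DNA damage repair defect). Inhibition of growth was derived by comparison with vehicle-exposed cultures.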

[7] abbreviates: at 5.0 µM (retest, dose inferred, filed as 0.5).
Where [8] appears, read: at 50.0 µM (retest, dose inferred, filed as 5.0).

Values joined by “and” are separate entries in the source; they are usually repeats but may differ in a detail not shown here. Identical values can stand only once. Compounds without any hit were thinned out: in the full panel of roughly 79,000, 15% have a hit. A number with no mark means an inactive call. Active and inactive are the calls of the source. Cut-off read from the data, not from the text of the source: active = growth inhibition above about 70%; inactive = the rest.

Regarding `CN(Cc1ccccc1)CC(O)c1ccc(Cl)cc1` (configuration not stated), the growth inhibition was -4% in experiment [1] (setting [7]); 38% in experiment [1] (setting [8]); 57.5% in experiment [1] (at 50.0 µM); -1% in experiment [2] (setting [7]); 23% in experiment [2] (setting [8]); 0.75% in experiment [2] (at 50.0 µM). The growth inhibition in experiment [3] (setting [7]) was 2%; in experiment [3] (setting [8]), 44%; in experiment [3] (at 50.0 µM), 58.6%; in experiment [4] (setting [7]) it was 3%; in experiment [4] (setting [8]), 25%; in experiment [4] (at 50.0 µM) it was 48.5%. The growth inhibition was 2% in experiment [5] (setting [7]); 41% in experiment [5] (setting [8]); 60.5% in experiment [5] (at 50.0 µM); 4% in experiment [6] (setting [7]); 34% in experiment [6] (setting [8]); 34.5% in experiment [6] (at 50.0 µM).
For the compound `O=c1oc2ccccc2c(O)c1C(c1ccc(/C=C/c2ccccc2)cc1)c1c(O)c2ccccc2oc1=O`, the growth inhibition in experiment [1] (setting [7]) is 13%; in experiment [1] (setting [8]) it was 97% (active); in experiment [1] (at 50.0 µM), 87.2% (active); in experiment [2] (setting [7]), 36%; in experiment [2] (setting [8]), 98% (active); in experiment [2] (at 50.0 µM) it was 90% (active). For the same compound, the growth inhibition in experiment [3] (setting [7]) was 26%; in experiment [3] (setting [8]), 95% (active); in experiment [3] (at 50.0 µM), 81.7% (active); in experiment [4] (setting [7]), 54%; in experiment [4] (setting [8]), 95% (active); in experiment [4] (at 50.0 µM) it was 77.5% (active). The growth inhibition was 52% in experiment [5] (setting [7]); 97% (active) in experiment [5] (setting [8]); 76.7% (active) in experiment [5] (at 50.0 µM); 7% in experiment [6] (setting [7]); 98% (active) in experiment [6] (setting [8]); 91.3% (active) in experiment [6] (at 50.0 µM).
As for `c1cc[c]([Pb]([c]2ccccc2)[c]2ccccc2)cc1.c1cc[c]([Pb]([c]2ccccc2)[c]2ccccc2)cc1`, the growth inhibition in experiment [1] (setting [7]) was 99% (active); in experiment [1] (setting [8]) it was 98% (active); in experiment [1] (at 50.0 µM) it was 99% (active); in experiment [2] (setting [7]), 100% (active); in experiment [2] (setting [8]), 99% (active); in experiment [2] (at 50.0 µM), 99.5% (active). The growth inhibition in experiment [3] (setting [7]) is 100% (active); in experiment [3] (setting [8]) it was 99% (active); in experiment [3] (at 50.0 µM) it was 99.5% (active); in experiment [4] (setting [7]), 99% (active); in experiment [4] (setting [8]), 98% (active); in experiment [4] (at 50.0 µM), 99% (active). For the same compound, the growth inhibition in experiment [5] (setting [7]) is 99% (active); in experiment [5] (setting [8]) it was 97% (active); in experiment [5] (at 50.0 µM) it was 99.4% (active); in experiment [6] (setting [7]), 100% (active); in experiment [6] (setting [8]), 99% (active); in experiment [6] (at 50.0 µM), 99.2% (active).
Consider `CC[C@](C)(O)C(=O)O[C@H]1C(=O)O[C@@H]2C[C@H]3C(C)=CC(=O)[C@@H](O)[C@]3(C)[C@H]3[C@@]4(O)OC[C@]32[C@@H]1[C@@H](C)[C@H]4O`, for which the growth inhibition in experiment [1] (setting [7]) is 17%; in experiment [1] (setting [8]), 94% (active); in experiment [1] (at 50.0 µM) it was 68%; in experiment [2] (setting [7]), 21%; in experiment [2] (setting [8]), 90% (active); in experiment [2] (at 50.0 µM) it was 46.6%. Besides, the growth inhibition in experiment [3] (setting [7]) is 14%; in experiment [3] (setting [8]), 91% (active); in experiment [3] (at 50.0 µM) it was 61.8%; in experiment [4] (setting [7]) it was 33%; in experiment [4] (setting [8]), 97% (active); in experiment [4] (at 50.0 µM), 71.6% (active). The growth inhibition in experiment [5] (setting [7]) is 6%; in experiment [5] (setting [8]) it was 97% (active); in experiment [5] (at 50.0 µM), 70.3% (active); in experiment [6] (setting [7]) it was 9%; in experiment [6] (setting [8]), 94% (active); in experiment [6] (at 50.0 µM), 74.3% (active).
On to `CCOP(=O)(O)C(Nc1ccc(N=Nc2ccccc2)cc1)c1cccc(C(Nc2ccc(N=Nc3ccccc3)cc2)P(=O)(O)OCC)c1` (configuration not stated), for which the growth inhibition in experiment [1] (setting [7]) was 10%; in experiment [1] (setting [8]), 29%; in experiment [1] (at 50.0 µM), 49.4%; in experiment [2] (setting [7]), 0%; in experiment [2] (setting [8]) it was 46%; in experiment [2] (at 50.0 µM) it was 47.6%. For the same compound, the growth inhibition in experiment [3] (setting [7]) was 5%; in experiment [3] (setting [8]), 8%; in experiment [3] (at 50.0 µM), 46.3%; in experiment [4] (setting [7]), 6%; in experiment [4] (setting [8]), 27%; in experiment [4] (at 50.0 µM) it was 44%. Further, the growth inhibition in experiment [5] (setting [7]) is 4%; in experiment [5] (setting [8]) it was 35%; in experiment [5] (at 50.0 µM), 42.5%; in experiment [6] (setting [7]), 7%; in experiment [6] (setting [8]), 42%; in experiment [6] (at 50.0 µM), 47.9%.
On to `CCOC(=O)C1C2OC(=O)C(C(=O)C2CN(CCCl)CCCl)C1C1CC=C(CC2=CCC(C3C4C(=O)OC(C(CN(CCCl)CCCl)C4=O)C3C(=O)OCC)CC2)CC1` (configuration not stated), for which the growth inhibition in experiment [1] (setting [7]) was 96% (active); in experiment [1] (setting [8]), 97% (active); in experiment [1] (at 50.0 µM) it was 53.5%; in experiment [2] (setting [7]) it was 84% (active); in experiment [2] (setting [8]), 99% (active); in experiment [2] (at 50.0 µM), 57.2%. The growth inhibition in experiment [3] (setting [7]) is 68%; in experiment [3] (setting [8]) it was 96% (active); in experiment [3] (at 50.0 µM), 57.1%; in experiment [4] (setting [7]), 93% (active); in experiment [4] (setting [8]) it was 96% (active); in experiment [4] (at 50.0 µM), 54.1%. Also, the growth inhibition in experiment [5] (setting [7]) was 49%; in experiment [5] (setting [8]) it was 97% (active); in experiment [5] (at 50.0 µM) it was 49.5%; in experiment [6] (setting [7]), 95% (active); in experiment [6] (setting [8]), 98% (active); in experiment [6] (at 50.0 µM) it was 65.3%.
In the case of `CCC[CH2][Sn]1([CH2]CCC)[O]C(c2ccccn2)S(=O)(=O)[O]1` (configuration not stated), the growth inhibition was 19% in experiment [1] (setting [7]); 19% in experiment [1] (setting [8]); 90.2% (active) in experiment [1] (at 50.0 µM); 12% in experiment [2] (setting [7]); 12% in experiment [2] (setting [8]); 91.2% (active) in experiment [2] (at 50.0 µM). The growth inhibition in experiment [3] (setting [7]) is 18%; in experiment [3] (setting [8]), 18%; in experiment [3] (at 50.0 µM), 90.1% (active); in experiment [4] (setting [7]), 5%; in experiment [4] (setting [8]), 5%; in experiment [4] (at 50.0 µM), 90.5% (active). In addition, the growth inhibition is 1% in experiment [5] (setting [7]); 1% in experiment [5] (setting [8]); 91.3% (active) in experiment [5] (at 50.0 µM); 10% in experiment [6] (setting [7]); 10% in experiment [6] (setting [8]); 88.3% (active) in experiment [6] (at 50.0 µM).
As for `CCOC(=O)N(C(=O)c1ccc([As]=O)cc1)C(=O)c1ccc([As]=O)cc1` (configuration not stated), the growth inhibition in experiment [1] (setting [7]) is 8%; in experiment [1] (setting [8]) it was 98% (active); in experiment [1] (at 50.0 µM), 99.2% (active); in experiment [2] (setting [7]), 5%; in experiment [2] (setting [8]), 99% (active); in experiment [2] (at 50.0 µM) it was 99.3% (active). Further, the growth inhibition in experiment [3] (setting [7]) was 10%; in experiment [3] (setting [8]), 100% (active); in experiment [3] (at 50.0 µM), 99.5% (active); in experiment [4] (setting [7]), -4%; in experiment [4] (setting [8]), 99% (active); in experiment [4] (at 50.0 µM), 99% (active). In addition, the growth inhibition in experiment [5] (setting [7]) was 11%; in experiment [5] (setting [8]), 99% (active); in experiment [5] (at 50.0 µM), 89.3% (active); in experiment [6] (setting [7]), 6%; in experiment [6] (setting [8]) it was 99% (active); in experiment [6] (at 50.0 µM), 98.7% (active).
On to `COc1ccccc1/C=C(/C)[N+](=O)[O-]`, for which the growth inhibition in experiment [1] (setting [7]) was 96% (active); in experiment [1] (setting [8]), 99% (active); in experiment [1] (at 50.0 µM), 99.5% (active); in experiment [2] (setting [7]) it was 35% and 21%; in experiment [2] (setting [8]) it was 99% (active) and 100% (active); in experiment [2] (at 50.0 µM), 99.8% (active). Besides, the growth inhibition was 34% and 55% in experiment [3] (setting [7]); 99% (active) and 100% (active) in experiment [3] (setting [8]); 99.2% (active) in experiment [3] (at 50.0 µM); 13% and 12% in experiment [4] (setting [7]); 99% (active) in experiment [4] (setting [8]); 99.5% (active) in experiment [4] (at 50.0 µM). The growth inhibition was 34% and 27% in experiment [5] (setting [7]); 99% (active) and 100% (active) in experiment [5] (setting [8]); 99.8% (active) in experiment [5] (at 50.0 µM); 34% and -4% in experiment [6] (setting [7]); 99% (active) in experiment [6] (setting [8]); 99.5% (active) in experiment [6] (at 50.0 µM).
